# Only some compounds are listed: those with a hit (about 4% of all), similar ones and a draw of the others.
# RAD52 anneal inh: inhibitors of human RAD52 DNA annealing | recombinant RAD52 DNA annealing, FRET fluorescence | inhibition, % at 18.7 µM | 0.46% of 360,000 active | AID 651710;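 active = every replicate showing at least 50% inhibition; inconclusive = mean inhibition at least 50% but not in every replicate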
# Target sequence (P43351 whole entry, looked up): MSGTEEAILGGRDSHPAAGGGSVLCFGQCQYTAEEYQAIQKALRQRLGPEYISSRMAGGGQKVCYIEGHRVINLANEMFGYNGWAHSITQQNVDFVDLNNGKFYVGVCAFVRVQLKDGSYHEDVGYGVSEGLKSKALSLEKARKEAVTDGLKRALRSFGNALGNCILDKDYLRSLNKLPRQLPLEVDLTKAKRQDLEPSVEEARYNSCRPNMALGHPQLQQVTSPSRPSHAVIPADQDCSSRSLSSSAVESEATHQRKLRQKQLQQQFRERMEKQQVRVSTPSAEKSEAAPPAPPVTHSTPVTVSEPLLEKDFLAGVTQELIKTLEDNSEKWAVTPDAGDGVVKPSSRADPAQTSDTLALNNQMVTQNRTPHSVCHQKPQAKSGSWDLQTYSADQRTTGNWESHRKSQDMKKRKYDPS
# ERAP1 inh: inhibitors of human ERAP1 aminopeptidase; Q9NZ08; recombinant ERAP1, Leu-AMC fluorescence, 60 min; inhibition, % at 10.7 µM; 0.15% of 340,000 active; AID 652197;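 active = mean replicate inhibition of at least 30%, or all replicates individually reaching that 30% level; inactive = mean below 30% and not every replicate reaching it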;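 note: 0% = neutral control wells and 100% = L-leucinethiol positive control wells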
# DENV2 CPE rescue: DENV2-induced cell death inhibition; DENV2-infected cells, cytopathic effect rescue, plate reader; 1.7% of 350,000 active; CPE inhibition, % at 9.99 µM; AID 651640; in the data active = CPE inhibition above about 20%, passing the limit was not always enough; inconclusive = no clear call, values can overlap the other calls; tested in BHK-21 cells;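 note: 0% = median of neutral control wells and 100% = median of positive control wells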
# FGF22 binding: binders of recombinant human FGF22 by thermal shift. Q9HCT0. SYPRO orange fluorescence; percent of sucrose octasulfate shift, DMSO zero. activity (Tm shift, normalised), % at 9.99 µM. 1.5% of 340,000 active;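 active = mean Tm shift, scaled 0 neutral to 100 positive control, at about 1.3% or above, every replicate too, limit read from the data; inconclusive = no clear call, values can overlap the other calls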
# Target sequence (Q9HCT0 whole entry, looked up): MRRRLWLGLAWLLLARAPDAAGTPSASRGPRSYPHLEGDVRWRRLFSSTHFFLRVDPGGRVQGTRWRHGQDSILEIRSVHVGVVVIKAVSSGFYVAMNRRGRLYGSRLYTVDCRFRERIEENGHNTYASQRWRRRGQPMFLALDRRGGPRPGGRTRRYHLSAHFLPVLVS
# MLL AF4-AF9 inh: MLL-AF4/AF9 protein interaction inhibition | P42568 | AlphaScreen, biotin-AF4 peptide binding to FLAG-AF9 | inhibition, % at 10 µM | 0.47% of 350,000 active | AID 651704;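 active = every replicate reaching a set inhibition limit, whatever the replicate mean, cut at about 25% in these data; inconclusive = mean inhibition reaches that limit but some replicates miss it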;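 note: 0% = plate neutral control median and 100% = total signal loss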
# Numbers without * were called inactive; u = inconclusive; x = not tested or not shown.
SMILES,RAD52 anneal inh,ERAP1 inh,DENV2 CPE rescue,FGF22 binding,MLL AF4-AF9 inh
CC(C)NC(=O)N1[C@H](CO)[C@@H](c2ccccc2)C12CN(C(=O)Cc1ccccc1)C2,11.3,-8.3,-10.8,-0.2,-22.2
CC(O)c1cccc(NC(=O)C2CCCCC2)c1 (centres undefined),-7.9,0.2,-3.8,42.8,-0.6
O=C(NNS(=O)(=O)c1ccccc1)c1ccc(O)cc1,-11.8,-0.7,-0.8,0.2,-12.3
CN(C)CC(=O)N[C@H]1CC[C@H](CC(=O)NCc2ccc(Cl)cc2)O[C@H]1CO,15.0,-6.8,-0.1,-0.1,-10.5
CCCNC(=O)N1[C@H](CO)[C@H](c2ccc(C3=CCCCC3)cc2)[C@H]1CNC(C)C,-18.7,-0.2,-0.6,x,6.8
Cc1cccc(S(=O)(=O)N2C[C@H]3[C@@H](c4ccccc42)[C@@H](CO)N3Cc2cccnc2)c1,-5.8,-2.9,27.3*,-0.7,0.8
CC=Cc1ccc2n(c1=O)C[C@@H]1[C@@H](CO)[C@H](C(=O)Nc3ccccc3)N(CC3CCCC3)[C@H]21 (mixture of isomers),-50.6,3.8,0.7,0.0,3.8
COc1ccc(-c2cn(CC[C@H]3CC[C@H](NC(=O)CCN4CCCCC4)[C@H](CO)O3)nn2)cc1,-0.5,-0.9,0.8,0.0,0.4
CC(Cc1ccccc1)C(=O)NCc1ccncc1 (centres undefined),-28.5,0.8,x,0.1,u
CC1CN(C(=O)c2cc3c(=O)n4ccccc4nc3n2C)CC(C)O1 (centres undefined),-19.5,37.9*,0.0,0.0,-2.6
O=C(O)c1ccccc1/C=N/Nc1ccc(S(=O)(=O)N2CCOCC2)cc1[N+](=O)[O-],-4.2,18.1,-1.2,0.1,x
O=S(=O)(c1cccs1)N1CCCCN2[C@H](CO)[C@H](c3ccc(Br)cc3)[C@H]2C1,3.1,-2.8,37.7*,-0.3,2.1
O=C(C[C@@H]1CC[C@H]2[C@@H](COC[C@H](O)CN2Cc2cccc(Cl)c2)O1)Nc1nccs1,16.7,-0.5,u,-0.4,1.7
CC(=O)Nc1cccc(Nc2nc(-c3ccccc3F)nc3ccccc23)c1,0.6,10.3,1.3,43.1*,-4.6
O=C(CN1CCOCC1)NCC[C@@H]1CC[C@H](NC(=O)c2ccc3c(c2)OCO3)[C@H](CO)O1,4.1,-3.5,-12.2,-0.2,1.3
O=C(C[C@@H]1CC[C@H]2[C@@H](COC[C@@H](O)CN2S(=O)(=O)c2ccc(Cl)cc2)O1)NCC1CCCCC1,42.0,0.3,14.3,-0.3,33.6*
C[C@H](CO)N1C[C@H](C)[C@H](CN(C)Cc2cccnc2)Oc2ncc(/C=C/c3ccccc3)cc2C1=O,10.8,-0.7,3.5,-0.2,5.8
C[C@@H]1CN([C@H](C)CO)C(=O)Cc2cc(NC(=O)Cn3cnnn3)ccc2O[C@@H]1CN(C)C(=O)NC1CCCCC1,-5.3,-1.3,-8.4,0.0,-1.4
Cc1ccc(NC(=O)N(CCCN2CCOCC2)Cc2cccnc2)cc1C,-2.1,7.2,-4.6,-0.2,39.2*
O=C(NCc1ccc(F)cc1)[C@H]1[C@H](CO)[C@H]2Cn3c(cccc3=O)[C@@H]1N2CC1CCCC1,-1.4,-0.3,42.9*,0.1,2.0
C[C@@H]1CN([C@H](C)CO)C(=O)c2cc(NS(=O)(=O)c3ccc(F)cc3)ccc2O[C@@H](C)CCCCO[C@H]1CN(C)S(=O)(=O)c1ccccc1,-7.8,-1.4,11.8,0.1,-1.2
CN1CCCC1CCNc1ccc2oc3ccccc3c(=O)c2c1 (centres undefined),27.8,-2.2,3.2,-0.1,9.2
COc1ccccc1-c1ccc([C@@H]2C[C@H]3[C@H](CON3C)CN2C(=O)c2ccc(-c3ccccc3)cc2)cc1,-11.3,7.7,38.2*,-0.5,0.7
C[C@@H]1CN([C@H](C)CO)S(=O)(=O)c2ccc(C#CCN(C)C)cc2O[C@H]1CN(C)Cc1ccccc1F,8.0,4.1,-3.4,0.0,19.4
O=C(Nc1ccc(-c2csc(Nc3cccc(C(F)(F)F)c3)n2)cc1)c1cc([N+](=O)[O-])cc(C(F)(F)F)c1,-5.3,-0.2,134.6*,0.2,-12.6
SMILES,RAD52 anneal inh,ERAP1 inh,DENV2 CPE rescue,FGF22 binding,MLL AF4-AF9 inh
CO[C@H]1CN(C)C(=O)c2ccc(NC(=O)c3ccccc3)cc2OC[C@H](C)NC[C@@H]1C,-7.8,-1.9,39.2*,x,-6.6
C[C@H](CO)N1C[C@H](C)[C@@H](CN(C)C(=O)c2ccncc2)OCCCC[C@H](C)Oc2ccc(NC(=O)c3ccccc3)cc2C1=O,5.1,1.4,19.3,0.1,-5.4
O=C(N[C@H]1C=C[C@@H](CC(=O)N2CCOCC2)O[C@H]1CO)c1cccc(F)c1,7.3,0.0,u,-0.2,-1.4
CN1C(=O)c2cc(NS(=O)(=O)c3ccc(Cl)cc3)ccc2OC[C@H]2O[C@H](CC(=O)O)CC[C@H]21,7.2,0.6,3.3,-0.2,-0.5
CCN(c1ccccc1)S(=O)(=O)c1ccc(OC)c(NC(=O)C2CCC2)c1,-18.6,-2.5,67.5*,0.1,-0.8
CCCc1nc2c(C)cc(Br)cn2c1Cc1ccc(OC)cc1C,-15.2,1.5,20.6*,-0.1,3.9
ClCc1csc(-c2ccccc2Cl)n1,-7.5,0.3,-5.3,43.2*,-1.3
COc1ccc2c3c(n(C)c2c1)[C@@H](CO)N(C(=O)Nc1ccc(F)cc1)CC31CN(Cc2cccnc2)C1,-21.3,2.0,2.4,-0.2,26.9*
O=C(N[C@@H]1CC[C@H](CCNS(=O)(=O)Cc2ccccc2)O[C@@H]1CO)c1ccc2c(c1)OCO2,7.2,0.8,21.7*,-0.1,-1.7
O=C(CNC(=O)c1ccccc1F)OCc1nc2ccccc2s1,-31.3,0.9,1.1,-0.3,-0.2
Cc1cc(NC(=S)N(Cc2ccc(Cl)cc2)Cc2ccc(C(=O)O)cc2)ccc1Cl,-15.2,1.5,-3.9,43.7*,-3.3
CS(=O)(=O)N1CCC(C(=O)Nc2ccc(F)c(Cl)c2)CC1,-11.6,0.1,-5.9,0.2,-2.3
COc1ccc(NC(=O)NCc2ccco2)c(OC)c1,3.7,-1.4,-1.9,0.2,-1.3
C[C@H]1CN([C@@H](C)CO)C(=O)c2cc(N(C)C)ccc2O[C@H]1CN(C)S(=O)(=O)c1ccccc1,8.1,-1.2,31.4*,-0.5,1.7
COc1ccc(C(c2sc3ncnn3c2O)N2CC(C)OC(C)C2)cc1OC (centres undefined),-22.0,2.7,74.6*,0.0,-1.3
O=C(CN1C(=O)/C(=C/c2ccccc2)Sc2ccccc21)NCCCN1CCOCC1,-12.6,-2.2,10.1,-0.2,0.2
CO[C@@H]1CN(C)C(=O)c2ccc(NC(=O)c3cccc(F)c3)cc2OC[C@H](C)N(C)C[C@H]1C,-1.3,0.0,37.0*,0.1,-4.5
C[C@@H]1CCCCO[C@@H](CN(C)S(=O)(=O)c2ccccc2)[C@H](C)CN([C@@H](C)CO)C(=O)c2cc(NC(=O)C3CCCCC3)ccc2O1,-19.3,-1.4,-8.3,x,0.3

# Screening results as filed in PubChem BioAssay.
